Test results from the supplement of paper PMC10681739.

molecular target: T1, ETS1 (UniProt P14921); assay: ETS1 binding intensity (PBM fluorescence), ETS1 alone (arbitrary fluorescence units); higher = stronger binding; conditions: ETS1 concentration 1 nM; RUNX1 concentration 0 nM
T1 sequence: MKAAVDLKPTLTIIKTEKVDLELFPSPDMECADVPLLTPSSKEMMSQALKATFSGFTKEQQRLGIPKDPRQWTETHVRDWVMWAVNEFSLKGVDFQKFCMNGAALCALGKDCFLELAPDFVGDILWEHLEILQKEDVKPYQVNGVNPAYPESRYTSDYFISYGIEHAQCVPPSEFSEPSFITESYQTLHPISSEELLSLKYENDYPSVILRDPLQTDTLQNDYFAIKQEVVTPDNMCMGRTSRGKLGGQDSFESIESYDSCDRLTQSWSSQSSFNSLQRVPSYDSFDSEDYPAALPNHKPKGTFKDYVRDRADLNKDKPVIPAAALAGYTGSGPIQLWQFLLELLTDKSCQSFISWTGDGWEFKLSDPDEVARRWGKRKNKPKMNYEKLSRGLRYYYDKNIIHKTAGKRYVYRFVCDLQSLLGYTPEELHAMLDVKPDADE

Going from GAGGAGGCTGAGGAGGAAGTGCGGTGGCTGTTCTGC to CAGCTAGAGGAAGCGCTTCGCCCGCGAACCACAGGG, the ETS1 binding intensity falls from 1290 to 375.

Compared with GTCCCCCGGAACCGTCTCCTCCCCCGCACGCGCCGC, GCTTAGGCTCTTTCCTGTGTGGTGAGCACTAACCTC is lower in ETS1 binding intensity: 516 for the first, 488 for the second.

Compared with CAGCAAGCGTCCAGGAAGTGTGTGGGGGAGGTGTGG, CTCAGAGGCACCAAGGGAAGTGGTTAAAACAGAAAG is lower in ETS1 binding intensity: 2010 for the first, 677 for the second.

Compared with AGGAGTGAGGAAGTGAGGCTGGCCTTGTGGGTGTGG, CAGTGGCTTCCTCCCCACCTCCTACCACATTCAATG is lower in ETS1 binding intensity: 644 for the first, 517 for the second.

Compared with CAGAGGCCCGGCCTCTTCCGCCACAACTCCGGCCCG, GTACGCTCTTCACTTCCCGTACCCGCGCCCGGCAGG is higher in ETS1 binding intensity: 492 for the first, 609 for the second.

Compared with CACCCAAGGATATGCTTTTTTTTGGCAAGCCACATC, ACTTCCAGGAAGCCCCATAGTCCAGAAACCCACACA is higher in ETS1 binding intensity: 430 for the first, 493 for the second.

Compared with AACATTACGGAAGTTTCTCTACCCATGCGGTGTCTC, AGGGAAGCGGCGGCGGAAGCCCCGCAGGAGGCCGGC is higher in ETS1 binding intensity: 521 for the first, 806 for the second.

First: GGCGCCTCTTTCCGCCCCCGCCCACAATCGAGCGCA
Second: GTATTTATTTCCTCTTCGAAGAAATGCGGGGGTGCC
The ETS1 binding intensity of the first is higher: 535 for the first, 473 for the second.

Going from AAAACAACTTCCTTCCCCTCTCTCTCCACCACAGTC to GTTTCAGTATTTCCTGGTGCGGCGTACCACACCTAC, the ETS1 binding intensity rises from 554 to 620.

Going from AAGTCAGAGTTTACTTCCGAACCCACAGTGCCAAGC to AATTGTCAATGGCAGGAAGCCACCACATGAAGAGAT, the ETS1 binding intensity rises from 423 to 1290.

Going from CCGCCCACTTCCGTGTGGCCGCCGATTGGTTTTGCC to CTCTTCTTCAGGGTTTCCTGTGGGTACACTGAGAAC, the ETS1 binding intensity rises from 491 to 604.

Compared with AGGGAGACCGGGCCGGATTGCGGGGAGTGAGCAGGT, CAGATTTCCGGCTTCTGAGGAGCTGCCCTACCACAG is lower in ETS1 binding intensity: 543 for the first, 530 for the second.

Going from ACAGGAAGTGAGGCTGTGAGGAGTTTGTGGTGTGTA to GCGCAAGGCGCTTCCTCCCCCGCAGCGCGAGCCCCA, the ETS1 binding intensity falls from 2080 to 477.

Compared with AGGCAGGGAAGTGGCGCAGAGGAGACCACAGGACAC, CCAGCCTCCCCTTTCCTGTCTGTGGCAGGAGCGTGC is lower in ETS1 binding intensity: 563 for the first, 505 for the second.

First: GCTGCGCAGAGGAAACCAGGCTTGTTGGTTTTCATG
Second: GCAGGAAACGCTTTCTTAACACTATGTGGGTGAGGT
The ETS1 binding intensity of the first is lower: 432 for the first, 763 for the second.

First: GTGTTCAGACGGAAGCGTTATTCAGTGGTCAGAGCA
Second: CTTACAGATAAGGAAACTGAGGTTAAAATGTAGGGG
The ETS1 binding intensity of the first is higher: 741 for the first, 681 for the second.

First: CCTGTTCCGGGCTCCGTACACCCAGGCCCGCAGCTG
Second: GCACAGGAAAAGCTGCTTTCCGCGTGGTAAATTCAA
The ETS1 binding intensity of the first is higher: 550 for the first, 484 for the second.

Compared with CTCTTCCAGGAAGCCTTCCCTGACCACTGCTTGCTC, CGTTATTTCCGGGGCTGGGTTAACGCAGCGGTTCCA is higher in ETS1 binding intensity: 396 for the first, 631 for the second.

Going from CAGATTCGTGTTTCCGTGCCCGCAGCTCCGTCAGCT to GCAAACGGAAGAGAGGAACGAAGGCCGCAGAGCTTG, the ETS1 binding intensity rises from 467 to 486.

First: CCATGCGCTGCTTCCTTCCACTTACCGCCCTCGCAC
Second: TAAATAGGAAGTCAGAGTTTACTGCCGAACCCACAG
The ETS1 binding intensity of the first is lower: 523 for the first, 616 for the second.

molecular target: T1, ETS1; assay: ETS1 binding intensity (PBM fluorescence) in presence of RUNX1, normalised to ETS1-only experiment (arbitrary fluorescence units); higher = stronger binding; conditions: ETS1 concentration 1 nM; RUNX1 concentration 25 nM

Going from GAGGAGGCTGAGGAGGAAGTGCGGTGGCTGTTCTGC to CAGCTAGAGGAAGCGCTTCGCCCGCGAACCACAGGG, the ETS1 binding intensity falls from 1470 to 705.

First: GTCCCCCGGAACCGTCTCCTCCCCCGCACGCGCCGC
Second: GCTTAGGCTCTTTCCTGTGTGGTGAGCACTAACCTC
The ETS1 binding intensity of the first is higher: 433 for the first, 324 for the second.

Compared with CAGCAAGCGTCCAGGAAGTGTGTGGGGGAGGTGTGG, CTCAGAGGCACCAAGGGAAGTGGTTAAAACAGAAAG is lower in ETS1 binding intensity: 1920 for the first, 1790 for the second.

Compared with AGGAGTGAGGAAGTGAGGCTGGCCTTGTGGGTGTGG, CAGTGGCTTCCTCCCCACCTCCTACCACATTCAATG is lower in ETS1 binding intensity: 748 for the first, 467 for the second.

First: CAGAGGCCCGGCCTCTTCCGCCACAACTCCGGCCCG
Second: GTACGCTCTTCACTTCCCGTACCCGCGCCCGGCAGG
The ETS1 binding intensity of the first is lower: 356 for the first, 634 for the second.

First: CACCCAAGGATATGCTTTTTTTTGGCAAGCCACATC
Second: ACTTCCAGGAAGCCCCATAGTCCAGAAACCCACACA
The ETS1 binding intensity of the first is higher: 451 for the first, 402 for the second.

Compared with AACATTACGGAAGTTTCTCTACCCATGCGGTGTCTC, AGGGAAGCGGCGGCGGAAGCCCCGCAGGAGGCCGGC is higher in ETS1 binding intensity: 683 for the first, 932 for the second.

Compared with GGCGCCTCTTTCCGCCCCCGCCCACAATCGAGCGCA, GTATTTATTTCCTCTTCGAAGAAATGCGGGGGTGCC is higher in ETS1 binding intensity: 399 for the first, 438 for the second.

First: AAAACAACTTCCTTCCCCTCTCTCTCCACCACAGTC
Second: GTTTCAGTATTTCCTGGTGCGGCGTACCACACCTAC
The ETS1 binding intensity of the first is lower: 560 for the first, 566 for the second.

First: AAGTCAGAGTTTACTTCCGAACCCACAGTGCCAAGC
Second: AATTGTCAATGGCAGGAAGCCACCACATGAAGAGAT
The ETS1 binding intensity of the first is lower: 486 for the first, 1650 for the second.

Compared with CCGCCCACTTCCGTGTGGCCGCCGATTGGTTTTGCC, CTCTTCTTCAGGGTTTCCTGTGGGTACACTGAGAAC is higher in ETS1 binding intensity: 516 for the first, 602 for the second.

Going from AGGGAGACCGGGCCGGATTGCGGGGAGTGAGCAGGT to CAGATTTCCGGCTTCTGAGGAGCTGCCCTACCACAG, the ETS1 binding intensity rises from 360 to 398.

Compared with ACAGGAAGTGAGGCTGTGAGGAGTTTGTGGTGTGTA, GCGCAAGGCGCTTCCTCCCCCGCAGCGCGAGCCCCA is lower in ETS1 binding intensity: 4960 for the first, 435 for the second.

Going from AGGCAGGGAAGTGGCGCAGAGGAGACCACAGGACAC to CCAGCCTCCCCTTTCCTGTCTGTGGCAGGAGCGTGC, the ETS1 binding intensity falls from 803 to 512.

Compared with GCTGCGCAGAGGAAACCAGGCTTGTTGGTTTTCATG, GCAGGAAACGCTTTCTTAACACTATGTGGGTGAGGT is higher in ETS1 binding intensity: 457 for the first, 691 for the second.

Going from GTGTTCAGACGGAAGCGTTATTCAGTGGTCAGAGCA to CTTACAGATAAGGAAACTGAGGTTAAAATGTAGGGG, the ETS1 binding intensity falls from 1070 to 656.

Compared with CCTGTTCCGGGCTCCGTACACCCAGGCCCGCAGCTG, GCACAGGAAAAGCTGCTTTCCGCGTGGTAAATTCAA is lower in ETS1 binding intensity: 494 for the first, 446 for the second.

Compared with CTCTTCCAGGAAGCCTTCCCTGACCACTGCTTGCTC, CGTTATTTCCGGGGCTGGGTTAACGCAGCGGTTCCA is higher in ETS1 binding intensity: 505 for the first, 692 for the second.

First: CAGATTCGTGTTTCCGTGCCCGCAGCTCCGTCAGCT
Second: GCAAACGGAAGAGAGGAACGAAGGCCGCAGAGCTTG
The ETS1 binding intensity of the first is lower: 362 for the first, 481 for the second.

Compared with CCATGCGCTGCTTCCTTCCACTTACCGCCCTCGCAC, TAAATAGGAAGTCAGAGTTTACTGCCGAACCCACAG is higher in ETS1 binding intensity: 331 for the first, 523 for the second.
